Measured values from PubChem BioAssay (Tox21).
Values joined by “and” are separate entries in the source; they are usually repeats but may differ in a detail not shown here. Equal values may be shown once. A number with no mark means an inactive call. Inconclusive results are not listed. Entries that show only a call come without a potency. Active and inactive are the calls of the source. Unless noted, calls come from the whole dose curve; as a rule, active = well fitted curve in the direction sought with a large enough effect in the repeat runs; inconclusive = weak or mixed curves; inactive = no such curve, though single readings can be large; an effect the other way counts as inactive or inconclusive.

Tests used:
[1] = target: Androgen receptor (Homo sapiens) (UniProt P10275); test: qHTS assay to identify small molecule antagonists of the androgen receptor (AR) signaling pathway using the MDA cell line in the presence of 0.5 nM R1881 (AID 1259243); note: nearly all actives have a fitted effect of over 50% in size; note: potency is the fitted concentration of half-maximal effect
Androgen receptor (Homo sapiens), sequence (P10275 whole entry, looked up): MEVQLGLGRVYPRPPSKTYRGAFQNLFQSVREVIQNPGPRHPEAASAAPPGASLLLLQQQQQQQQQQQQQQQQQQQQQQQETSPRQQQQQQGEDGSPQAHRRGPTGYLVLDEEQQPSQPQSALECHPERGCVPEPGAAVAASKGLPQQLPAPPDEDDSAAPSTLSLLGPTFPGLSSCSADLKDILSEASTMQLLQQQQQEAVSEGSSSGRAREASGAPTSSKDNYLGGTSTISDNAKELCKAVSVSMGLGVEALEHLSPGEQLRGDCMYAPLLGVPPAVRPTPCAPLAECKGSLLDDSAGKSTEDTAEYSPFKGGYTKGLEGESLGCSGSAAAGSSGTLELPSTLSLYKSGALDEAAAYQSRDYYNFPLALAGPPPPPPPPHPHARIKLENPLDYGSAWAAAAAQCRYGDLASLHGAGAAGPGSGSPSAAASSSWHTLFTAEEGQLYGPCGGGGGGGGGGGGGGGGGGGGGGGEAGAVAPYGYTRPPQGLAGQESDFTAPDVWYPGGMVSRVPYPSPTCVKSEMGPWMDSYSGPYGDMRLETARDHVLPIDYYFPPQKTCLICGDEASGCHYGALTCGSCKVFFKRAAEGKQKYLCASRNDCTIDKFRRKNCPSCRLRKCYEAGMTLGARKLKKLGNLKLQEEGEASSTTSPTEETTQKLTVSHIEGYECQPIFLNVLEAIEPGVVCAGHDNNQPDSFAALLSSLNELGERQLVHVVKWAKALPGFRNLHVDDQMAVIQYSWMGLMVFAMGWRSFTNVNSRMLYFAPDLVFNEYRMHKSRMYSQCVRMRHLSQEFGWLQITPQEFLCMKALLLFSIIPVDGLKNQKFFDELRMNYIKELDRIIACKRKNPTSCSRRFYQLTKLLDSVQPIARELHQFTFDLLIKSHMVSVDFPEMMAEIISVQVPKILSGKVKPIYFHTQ
Procedure, shortened: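 We exposed MDA-kb2 cells to compounds under 0.5 nM R1881 stimulation for 16 hr at 37C and quantified MMTV-driven luciferase by luminescence.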

[2] = target: Estrogen receptor (Homo sapiens) (UniProt P03372); test: qHTS assay to identify small molecule antagonists of the estrogen receptor alpha (ER-alpha) signaling pathway using the BG1 cell line in the presence of 0.1 nM 17-beta-estradiol (AID 1259244); note: nearly all actives have a fitted effect of over 50% in size; note: potency is the fitted concentration of half-maximal effect
Estrogen receptor (Homo sapiens), sequence (P03372 whole entry, looked up): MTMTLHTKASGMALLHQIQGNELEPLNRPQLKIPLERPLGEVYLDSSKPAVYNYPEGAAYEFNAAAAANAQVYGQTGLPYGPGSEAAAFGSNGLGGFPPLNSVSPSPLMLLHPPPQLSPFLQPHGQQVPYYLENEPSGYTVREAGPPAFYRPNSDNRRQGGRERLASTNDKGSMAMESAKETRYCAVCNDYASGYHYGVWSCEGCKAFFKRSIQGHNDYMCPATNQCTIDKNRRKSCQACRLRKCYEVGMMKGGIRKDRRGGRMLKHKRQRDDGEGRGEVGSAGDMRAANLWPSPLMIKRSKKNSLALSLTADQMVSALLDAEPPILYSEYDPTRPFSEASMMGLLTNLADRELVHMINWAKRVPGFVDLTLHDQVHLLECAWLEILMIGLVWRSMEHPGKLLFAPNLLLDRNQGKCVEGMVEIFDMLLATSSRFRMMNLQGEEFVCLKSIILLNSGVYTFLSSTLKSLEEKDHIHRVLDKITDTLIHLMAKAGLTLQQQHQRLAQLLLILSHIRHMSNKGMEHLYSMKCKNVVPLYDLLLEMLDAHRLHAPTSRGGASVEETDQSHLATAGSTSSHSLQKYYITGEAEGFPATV
Procedure, shortened: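 VM7Luc4E2; 4xERE-luciferase; 0.1 nM E2 final; 22 h co-incubation, 37C; ONE-Glo luminescence after 30 min at room temperature.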

[3] = qHTS assay to identify small molecule HDAC inhibitors (AID 1259364);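 note: wild-type HCT-116 cells with endogenous class I/II HDAC activity; top concentration of the series differs between compounds; nearly all actives have a fitted effect of over 45% in size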
Procedure, shortened: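 Relative class I and II HDAC activity is taken from the luminogenic signal in HCT-116 cells, with compound exposure 2 hr and reagent development 30 min at room temperature.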

[4] = qHTS assay to identify small molecule HDAC inhibitors - cell viability counter screen (AID 1259365); note: series mostly up to about 92 µM; nearly all actives have a fitted effect of over 50% in size
Procedure, shortened: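 After overnight seeding at 1,500 cells per well, wild-type HCT-116 cultures took up compounds in DMSO for 2hr at 37 C. Viable cell content came from luminescence with CellTiter-Glo.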

[5] = qHTS assay to identify small molecule agonists of the sonic hedgehog signaling (Shh) pathway - cell viability counter screen (AID 1259366); note: nearly all actives have a fitted effect of over 50% in size; note: potency is the fitted concentration of half-maximal effect
Procedure, shortened: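 Same-well cytotoxicity read. Gli1-Luc reporter 3T3 cells; compounds 24hr, 37C/5% CO2; CellTiter-Fluor fluorescence.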

[6] = qHTS assay to identify small molecule antagonists of the sonic hedgehog signaling (Shh) pathway - cell viability counter screen (AID 1259367); note: nearly all actives have a fitted effect of over 55% in size; note: potency is the fitted concentration of half-maximal effect
Procedure, shortened: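 Using CellTiter-Fluor, viability of Gli1-Luc reporter 3T3 cells is read by fluorescence in the wells used for the Shh luciferase assay. Treatment lasts 23 hr with conditioned medium, then reagent 1 hr at 37C.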

[7] = qHTS assay to identify small molecule agonists of the sonic hedgehog signaling (Shh) pathway (AID 1259368; calls by dose curve;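 note: NIH/3T3-derived 3T3Gli1-Luc cells carrying a stable Gli1-driven firefly luciferase reporter; series mostly up to about 92 µM; nearly all actives have a fitted effect of over 15% in size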)
Procedure, shortened: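 Mouse fibroblast (NIH/3T3) reporter cells with stably integrated Gli1-Luc were treated 24 hr with compound; firefly luciferase luminescence served as the read-out.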

[8] = qHTS assay to identify small molecule antagonists of the sonic hedgehog signaling (Shh) pathway (AID 1259369; calls by dose curve; note: nearly all actives have a fitted effect of over 45% in size; note: potency is the fitted concentration of half-maximal effect)
Procedure, shortened: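 Conditioned medium drives Shh signalling in 3T3Gli1-Luc cells; compounds in DMSO co-applied, 24hr at 37 C, then luciferase luminescence.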

[9] = target: Estrogen receptor beta (Homo sapiens) (UniProt Q92731); test: qHTS assay to identify small molecule agonists of the estrogen receptor beta (ER-beta) signaling pathway (AID 1259377; active = well fitted activation curve with a large enough effect in the signal ratio in the repeat runs, not every such curve was filed as active; the % refers to the signal ratio)
Estrogen receptor beta (Homo sapiens), sequence (Q92731 whole entry, looked up): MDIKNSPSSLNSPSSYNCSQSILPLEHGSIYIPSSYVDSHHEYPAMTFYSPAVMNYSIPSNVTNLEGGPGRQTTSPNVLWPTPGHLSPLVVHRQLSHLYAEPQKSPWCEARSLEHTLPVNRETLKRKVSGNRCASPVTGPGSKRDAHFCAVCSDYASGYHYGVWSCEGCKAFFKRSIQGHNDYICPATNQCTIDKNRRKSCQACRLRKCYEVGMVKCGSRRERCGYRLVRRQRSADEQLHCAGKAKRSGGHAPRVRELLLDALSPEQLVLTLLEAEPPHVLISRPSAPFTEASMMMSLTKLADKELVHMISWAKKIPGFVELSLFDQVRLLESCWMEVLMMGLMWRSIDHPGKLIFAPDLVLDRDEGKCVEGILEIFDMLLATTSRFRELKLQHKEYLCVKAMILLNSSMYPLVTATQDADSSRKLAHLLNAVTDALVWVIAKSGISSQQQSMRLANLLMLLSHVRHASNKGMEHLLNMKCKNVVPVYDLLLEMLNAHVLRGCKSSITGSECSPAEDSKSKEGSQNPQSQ
Procedure, shortened: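 Read-out: beta-lactamase FRET fluorescence. Cell line: ER-beta-UAS-bla HEK293T in 2% charcoal-stripped FBS. Exposure: 16 hr at 37C. Substrate step: 2 h at room temperature.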

[10] = target: Estrogen receptor beta (Homo sapiens) (UniProt Q92731); test: qHTS assay to identify small molecule antagonists of the estrogen receptor beta (ER-beta) signaling pathway (AID 1259378; active = well fitted inhibition curve with a large enough effect in the signal ratio in the repeat runs, not every such curve was filed as active; the % refers to the signal ratio)
Procedure, shortened: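 Antagonist mode: compounds added to beta-lactamase reporter HEK293T ER-beta-UAS cells stimulated with E2 (1nM final), 16 hr at 37C. LiveBLAzer B/G FRET substrate, 2 hours room temperature, fluorescence read-out.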

[11] = qHTS assay to identify small molecule agonists of the estrogen receptor beta (ER-beta) signaling pathway - cell viability counter screen (AID 1259380); note: nearly all actives have a fitted effect of over 30% in size; note: potency is the fitted concentration of half-maximal effect
Procedure, shortened: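 Cells used were ER-beta-UAS-bla HEK293T in medium with 2% charcoal-stripped FBS. They were treated for 16 hr at 37C. Viability came from CellTiter-Glo luminescence.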

[12] = qHTS assay to identify small molecule antagonists of the estrogen receptor beta (ER-beta) signaling pathway - cell viability counter screen (AID 1259382); note: nearly all actives have a fitted effect of over 55% in size; note: potency is the fitted concentration of half-maximal effect
Procedure, shortened: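 Agonist-stimulated (1nM E2) ER-beta-UAS-bla HEK293T cells are incubated with library compounds for 16 hr at 37C. Cell viability is then assessed in the reporter-assay wells by adding CellTiter-Glo and reading luminescence after 30 min.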

[13] = target: Estrogen receptor (Homo sapiens) (UniProt P03372); test: qHTS assay to identify small molecule agonists of the estrogen receptor alpha (ER-alpha) signaling pathway in the presence of an antagonist (AID 1259383; calls by dose curve; note: top concentration of the series differs between compounds; nearly all actives have a fitted effect of over 15% in size)
Procedure, shortened: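 Using VM7Luc4E2 cells seeded 24hr before treatment, antagonist ICI-182,780 (10.0nM final) was added, followed by compounds at 15 concentrations. Plates incubated 22hr; ONE-Glo luminescence quantified reporter activity.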

[14] = qHTS assay to identify small molecule agonists or antagonists of the thyroid stimulating hormone receptor (TSHR) signaling pathway - wild type cell line counter screen (AID 1259384; calls by dose curve)
Procedure, shortened: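 Counter screen in untransfected Hek293: compounds (15-point titration, triplicate) plus phosphodiesterase inhibitor Ro20-1724 added after 18 h plating; 30 min RT. Intracellular cAMP via competitive d2/cryptate immunoassay, 1 h incubation.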

[15] = target: Thyrotropin receptor (Homo sapiens) (UniProt P16473); test: qHTS assay to identify small molecule antagonists of the thyroid stimulating hormone receptor (TSHR) signaling pathway (AID 1259385; calls by dose curve; note: nearly all actives have a fitted effect of over 20% in size; note: potency is the fitted concentration of half-maximal effect)
Thyrotropin receptor (Homo sapiens), sequence (P16473 whole entry, looked up): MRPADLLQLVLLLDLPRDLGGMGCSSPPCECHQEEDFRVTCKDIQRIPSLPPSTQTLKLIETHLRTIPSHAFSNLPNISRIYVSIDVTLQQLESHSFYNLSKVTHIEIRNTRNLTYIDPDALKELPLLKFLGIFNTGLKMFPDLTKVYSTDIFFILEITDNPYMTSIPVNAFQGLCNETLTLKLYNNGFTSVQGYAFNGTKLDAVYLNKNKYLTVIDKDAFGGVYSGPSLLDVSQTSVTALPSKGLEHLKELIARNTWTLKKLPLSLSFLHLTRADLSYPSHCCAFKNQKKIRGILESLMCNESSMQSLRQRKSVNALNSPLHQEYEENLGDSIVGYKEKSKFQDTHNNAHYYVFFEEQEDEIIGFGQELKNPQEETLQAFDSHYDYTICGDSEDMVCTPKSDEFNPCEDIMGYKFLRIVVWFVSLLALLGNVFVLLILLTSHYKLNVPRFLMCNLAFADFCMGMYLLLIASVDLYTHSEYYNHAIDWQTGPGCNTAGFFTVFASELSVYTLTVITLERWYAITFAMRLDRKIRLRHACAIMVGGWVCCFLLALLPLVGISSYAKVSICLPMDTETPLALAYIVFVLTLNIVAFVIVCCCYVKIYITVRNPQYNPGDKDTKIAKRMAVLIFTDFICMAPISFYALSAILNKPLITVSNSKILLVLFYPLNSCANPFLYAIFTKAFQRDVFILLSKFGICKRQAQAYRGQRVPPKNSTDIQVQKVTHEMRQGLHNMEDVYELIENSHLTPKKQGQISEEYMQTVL
Procedure, shortened: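 Antagonist mode: compound-treated TSHR-expressing HEK293 cells were stimulated with 1.5 ng/mL TSH (final) in presence of Ro20-1724 for 30 min at RT. HTRF cAMP detection after 1 h; each compound tested at 15 concentrations, triplicate.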

[16] = qHTS assay to identify small molecule agonists of the estrogen receptor alpha (ER-alpha) signaling pathway in the presence of an antagonist - cell viability counter screen (AID 1259386);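 note: cells exposed to compounds for 22 h at 37 °C before the viability read; nearly all actives have a fitted effect of over 30% in size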; note: potency is the fitted concentration of half-maximal effect
Procedure, shortened: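 ICI-182,780 at 10.0nM final accompanies the compound titration (15 concentrations, 22hr, 37C) on VM7Luc4E2 cells. The CellTiter-Fluor fluorescence readout runs in the same wells as the luciferase assay.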

[17] = target: Progesterone receptor (Homo sapiens) (UniProt P06401); test: qHTS assay to identify small molecule agonists of the progesterone receptor (PR) signaling pathway (AID 1346784; calls by dose curve; note: nearly all actives have a fitted effect of over 30% in size)
Progesterone receptor (Homo sapiens), sequence (P06401 whole entry, looked up): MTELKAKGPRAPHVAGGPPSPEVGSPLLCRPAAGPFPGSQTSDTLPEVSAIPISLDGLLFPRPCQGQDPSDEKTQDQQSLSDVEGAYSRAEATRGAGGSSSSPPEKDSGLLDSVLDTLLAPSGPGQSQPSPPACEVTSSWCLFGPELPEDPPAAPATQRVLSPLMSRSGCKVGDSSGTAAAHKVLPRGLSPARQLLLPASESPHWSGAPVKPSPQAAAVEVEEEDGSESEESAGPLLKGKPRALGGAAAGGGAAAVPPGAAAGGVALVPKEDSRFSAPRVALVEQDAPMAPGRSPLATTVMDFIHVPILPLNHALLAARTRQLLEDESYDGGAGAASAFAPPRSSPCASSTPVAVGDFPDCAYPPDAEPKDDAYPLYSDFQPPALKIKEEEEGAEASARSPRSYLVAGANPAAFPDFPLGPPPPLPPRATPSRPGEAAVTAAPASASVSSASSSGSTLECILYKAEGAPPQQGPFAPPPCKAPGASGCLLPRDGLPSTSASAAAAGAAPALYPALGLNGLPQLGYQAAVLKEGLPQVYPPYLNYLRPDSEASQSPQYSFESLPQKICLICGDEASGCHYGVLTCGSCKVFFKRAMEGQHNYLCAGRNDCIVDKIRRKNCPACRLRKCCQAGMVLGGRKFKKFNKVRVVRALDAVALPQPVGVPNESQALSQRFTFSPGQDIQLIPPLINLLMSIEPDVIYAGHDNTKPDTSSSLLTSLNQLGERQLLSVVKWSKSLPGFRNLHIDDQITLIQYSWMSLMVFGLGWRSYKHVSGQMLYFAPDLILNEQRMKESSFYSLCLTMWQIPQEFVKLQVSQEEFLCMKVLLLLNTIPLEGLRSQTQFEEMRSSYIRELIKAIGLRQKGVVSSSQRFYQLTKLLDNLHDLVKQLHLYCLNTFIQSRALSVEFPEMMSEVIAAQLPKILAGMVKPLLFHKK
Procedure, shortened: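 Compounds were tested for PR agonism in HEK 293T cells bearing a beta-lactamase gene under UAS control. Treatment lasted 16 hr at 37C; signal came from fluorescence of a FRET substrate.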

[18] = qHTS assay to identify small molecule agonists of the androgen receptor (AR) signaling pathway in the presence of an antagonist - cell viability counter screen (AID 1259379); note: nearly all actives have a fitted effect of over 25% in size; note: potency is the fitted concentration of half-maximal effect
Procedure, shortened: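 A CellTiter-Fluor read-out measured viability of MDA-kb2 reporter cells (MMTV promoter with AR and GR response elements). Treatment: nilutamide 3.0uM final with compounds at 15 concentrations, 16 hr, 37C, 0% CO2.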

[19] = target: Androgen receptor (Homo sapiens) (UniProt P10275); test: qHTS assay to identify small molecule agonists of the androgen receptor (AR) signaling pathway in the presence of an antagonist (AID 1259381; calls by dose curve; note: nearly all actives have a fitted effect of over 15% in size)
Procedure, shortened: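 Using human MDA-kb2 cells with an MMTV promoter–luciferase construct (AR and GR response elements), agonist activity is scored under 3.0uM nilutamide (final) co-treatment; 16hr incubation, 37C, luminescence readout via ONE-Glo.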

[20] = qHTS assay to identify small molecule phospholipidosis (PLD) inducers (AID 1259344; active = well fitted curve in the direction sought with a large enough effect; an effect the other way counts as inactive or inconclusive)
Procedure, shortened: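 Fluorescent phospholipid staining (LipidTOX Red) measured by automated microscopy in fixed HepG2 cells after 24 h treatment; nuclei counterstained with Hoechst 33342; amiodarone as reference inducer.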

Row | Compound | Potency [1] | Potency [2] | Potency [3] | Potency [4] | Potency [5] | Potency [6] | Potency [7] | Potency [8] | Potency [9] | Potency [10] | Potency [11] | Potency [12] | Potency [13] | outcome [14] | Potency [15] | Potency [16] | outcome [17] | Potency [18] | Potency [19] | Potency [20]
1 | O=c1cccc[nH]1 | inactive | inactive | inactive | inactive | inactive | inactive | inactive | inactive | inactive | inactive | inactive | inactive | inactive | inactive | inactive | inactive | inactive |  |  | 
2 | Cc1cccc(C)n1 | inactive | inactive | inactive | inactive | inactive | inactive | inactive | inactive | inactive | inactive | inactive | inactive | inactive | inactive | inactive | inactive | inactive | inactive | inactive | 
3 | O=CC1CC1 | inactive | inactive | inactive | inactive | inactive | inactive | inactive | inactive | inactive | inactive | inactive | inactive | inactive |  | inactive | inactive | inactive | inactive |  | 
4 | c1ccc2c(c1)CCC2 | inactive | inactive | inactive | inactive | inactive | inactive | inactive | inactive | inactive | inactive | inactive | inactive | inactive |  | inactive | inactive |  | inactive |  | 
5 | CC1=C(/C=C/C(C)=C/C=C/C(C)=C/C(=O)Nc2ccc(O)cc2)C(C)(C)CCC1 | 55.9 µM (active) and 18.8 µM (active) | 28 µM (active) and 13.3 µM (active) | inactive | inactive | 31.4 µM (active) and 21.1 µM (active) | 28 µM (active) and 21.1 µM (active) | inactive | 14 µM (active) and 11.9 µM (active) |  |  | 62.7 µM (active) and 26.6 µM (active) | 70.3 µM (active) | inactive |  | inactive | 31.4 µM (active) and 13.3 µM (active) |  | 49.8 µM (active) and 23.7 µM (active) |  | inactive
6 | O=C1NCCN1CCN1CCC(c2cn(-c3ccc(F)cc3)c3ccc(Cl)cc23)CC1 | 11.9 µM (active) | 8.41 µM (active) | inactive | inactive | 18.8 µM (active) |  | inactive | 13.3 µM (active) |  |  | 13.3 µM (active) |  | inactive | inactive | 29.8 µM (active) | inactive | inactive | 15 µM (active) | inactive | inactive
7 | CC(C)(C)c1n[nH]c(=O)n(N)c1=O | inactive | inactive | inactive | inactive | inactive | inactive | inactive | inactive | inactive | inactive | inactive | inactive | inactive | inactive | inactive | inactive | inactive | inactive | inactive | 
8 | CCCCCCCCC(C)=O | inactive | inactive | inactive | inactive | inactive | inactive | inactive | inactive |  |  | inactive | inactive | inactive | inactive | inactive | inactive |  | inactive | inactive | 
